Assay results published in the supplement of paper PMC12494721.
Counter-ions that a name gives are not always drawn.

Assays:
Settings in all cases: incubation time: 27 h, anaerobic, 37 °C;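 for the amine columns active = adjusted P below 0.05 in both replicates with a change the same way and a mean fold change under 0.8 or over 1.25; inactive = the rest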
[1] = test system: Clostridium sporogenes DSM 1664; experiment: growth (OD595) fold change vs plate DMSO controls (fold change (ratio)); higher = more growth
How it was run: (§1)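 Growth is the fold change relative to the median of plate DMSO controls. Readings came from anaerobic mGAM cultures in 96-well plates grown for 27 h at 37 °C and read at 595 nm. They were blank-subtracted, corrected for compound background with 20 µM compound solutions in water, and converted to OD with a calibration factor of 5. Values are means of 2 biological replicates, and fold changes above 1.5 were set to NA.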

Escherichia coli IAI1 [2] = experiment: as above
How it was run: as §1

[3] = test system: Klebsiella aerogenes DSM 30053; experiment: as above
How it was run: as §1

[4] = test system: Ruminococcus gnavus DSM 108212; experiment: as above
How it was run: as §1

[5] = test system: Klebsiella aerogenes DSM 30053; experiment: fold change of Histamine concentration vs plate DMSO controls (fold change (ratio)); higher = more amine produced, active = hit call of the paper (significant change in both replicates, either direction)
How it was run: (§2)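 Anaerobic mGAM cultures of four gut bacterial strains were grown at 37 °C for 27 h in 80 µL wells, starting at OD 0.1 before 1:1 dilution. Compounds were at 20 µM final (sweeteners 50 µM). Whole cultures were extracted with cold acetonitrile/methanol containing 0.1% formic acid and centrifuged. Amines were quantified by LC–triple-quadrupole MS (dynamic MRM) against external calibration curves and drift-corrected within batch. Each value is the fold change versus plate DMSO controls, averaged over 2 biological replicates.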

[6] = test system: Clostridium sporogenes DSM 1664; experiment: fold change of Tryptamine concentration vs plate DMSO controls (fold change (ratio)); higher = more amine produced, active = hit call of the paper (significant change in both replicates, either direction)
How it was run: as §2

[7] = test system: Ruminococcus gnavus DSM 108212; experiment: as above
How it was run: as §2

Escherichia coli IAI1 [8] = experiment: fold change of Putrescine concentration vs plate DMSO controls (fold change (ratio)); higher = more amine produced, active = hit call of the paper (significant change in both replicates, either direction)
How it was run: as §2

[9] = test system: Klebsiella aerogenes DSM 30053; experiment: as above
How it was run: as §2

Escherichia coli IAI1 [10] = experiment: fold change of Cadaverine concentration vs plate DMSO controls (fold change (ratio)); higher = more amine produced, active = hit call of the paper (significant change in both replicates, either direction)
How it was run: as §2

[11] = test system: Klebsiella aerogenes DSM 30053; experiment: as above
How it was run: as §2

[12] = test system: Ruminococcus gnavus DSM 108212; experiment: fold change of 2-Phenylethylamine concentration vs plate DMSO controls (fold change (ratio)); higher = more amine produced, active = hit call of the paper (significant change in both replicates, either direction)
How it was run: as §2

Structure (SMILES) | growth [1] | growth (Escherichia coli IAI1 [2]) | growth [3] | growth [4] | fold change of Histamine concentration [5] | fold change of Tryptamine concentration [6] | fold change of Tryptamine concentration [7] | fold change of Putrescine concentration (Escherichia coli IAI1 [8]) | fold change of Putrescine concentration [9] | fold change of Cadaverine concentration (Escherichia coli IAI1 [10]) | fold change of Cadaverine concentration [11] | fold change of 2-Phenylethylamine concentration [12]
CCn1cc(C(=O)O)c(=O)c2cc(F)c(N3CCNC(C)C3)c(F)c21 (stereo not given) [Lomefloxacin hydrochloride] (20 µM) | 0.0338 | 0.0575 | 0.252 | 1.01 | 0.0674 (active) | 0.0603 (active) | 1.03 (inactive) | 0.781 (active) | 0.627 (active) | 0.166 (active) | 0.981 (inactive) | 1.03 (inactive)
CCOC(=O)[C@H](CCc1ccccc1)N[C@@H](C)C(=O)N1[C@H](C(=O)O)C[C@@H]2CCC[C@@H]21 [Ramipril] (20 µM) | 1.06 | 0.984 | 1.13 | 1.19 | 0.948 (inactive) | 0.963 (inactive) | 0.966 (inactive) | 0.999 (inactive) | 1.05 (inactive) | 0.964 (inactive) | 1.05 (inactive) | 0.911 (inactive)
CC(=O)Oc1ccccc1C(=O)Oc1ccccc1C(=O)O [Acetylsalicylsalicylic acid] (20 µM) | 1.05 | 1 | 0.995 | 0.881 | 1.02 (inactive) | 1.01 (inactive) | 1.06 (inactive) | 1.01 (inactive) | 0.998 (inactive) | 0.983 (inactive) | 1.01 (inactive) | 1.11 (inactive)
CN(C)/N=N/c1[nH]cnc1C(N)=O [Dacarbazine] (20 µM) | 0.822 | 1 | 1.06 | 1.02 | 0.954 (inactive) | 1 (inactive) | 1.01 (inactive) | 0.984 (inactive) | 1.01 (inactive) | 0.993 (inactive) | 1.02 (inactive) | 1.05 (inactive)
C#C[C@]1(O)CC[C@H]2[C@@H]3CCC4=Cc5oncc5C[C@]4(C)[C@H]3CC[C@@]21C [Danazol] (20 µM) | 0.903 | 0.883 | 0.858 | 0.744 | 1.07 (inactive) | 0.887 (inactive) | 1.03 (inactive) | 1.01 (inactive) | 1.02 (inactive) | 0.994 (inactive) | 0.993 (inactive) | 0.997 (inactive)
CC(=O)[C@@]12O[C@](C)(c3ccccc3)O[C@@H]1C[C@H]1[C@@H]3CCC4=CC(=O)CC[C@]4(C)[C@H]3CC[C@@]12C [Algestone acetophenide] (20 µM) | 1.03 | 1.22 | 0.998 | 1.13 | 1.03 (inactive) | 0.919 (inactive) | 1.08 (inactive) | 1.3 (inactive) | 1.01 (inactive) | 0.955 (inactive) | 1 (inactive) | 1.1 (inactive)
O=C(O)C1CSCN1 (stereo not given) [Timonacic] (20 µM) | 0.827 | 1.02 | 1 | 0.956 | 0.992 (inactive) | 1 (inactive) | 1.02 (inactive) | 1.04 (inactive) | 1.01 (inactive) | 1 (inactive) | 1 (inactive) | 0.998 (inactive)
CC[N+](CC)(CC)CCOc1cccc(OCC[N+](CC)(CC)CC)c1OCC[N+](CC)(CC)CC [Gallamine triethiodide] (20 µM) | 1.09 | 1.02 | 1.05 | 0.905 | 0.862 (inactive) | 1.12 (inactive) | 1.09 (inactive) | 1.06 (inactive) | 0.945 (inactive) | 0.947 (inactive) | 1.04 (inactive) | 1.06 (inactive)
COc1ccccc1OCC(O)CO (stereo not given) [Guaifenesin] (20 µM) | 1.09 | 0.954 | 0.98 | 1.03 | 1.05 (inactive) | 1.04 (inactive) | 1.05 (inactive) | 1.04 (inactive) | 1.01 (inactive) | 0.991 (inactive) | 0.988 (inactive) | 1.1 (inactive)
Clc1ccc(C(Cn2ccnc2)OCc2c(Cl)cccc2Cl)c(Cl)c1 (stereo not given) [Isoconazole] (20 µM) | 0.999 | 0.858 | 0.862 | 0.0371 | 1 (inactive) | 0.846 (inactive) | 0.265 (active) | 1.01 (inactive) | 1.01 (inactive) | 0.966 (inactive) | 1 (inactive) | 0.289 (active)
CCCN(CCC)S(=O)(=O)c1ccc(C(=O)O)cc1 [Probenecid] (20 µM) | 1.04 | 1.02 | 1.17 | 1.09 | 0.92 (inactive) | 0.999 (inactive) | 1 (inactive) | 0.984 (inactive) | 1 (inactive) | 1.04 (inactive) | 1.02 (inactive) | 1.02 (inactive)
O=C(O)CNC(=O)c1ccccc1 [Hippuric acid] (20 µM) | 1.12 | 1.02 | 1.02 | 1.05 | 1.03 (inactive) | 1.05 (inactive) | 1.08 (inactive) | 0.979 (inactive) | 0.997 (inactive) | 0.94 (inactive) | 1.01 (inactive) | 1.09 (inactive)
Cn1cnc2c1c(=O)[nH]c(=O)n2C [Theobromine] (20 µM) | 1.19 | 1 | 1.04 | 1.11 | 0.986 (inactive) | 1.11 (inactive) | 1.05 (inactive) | 0.998 (inactive) | 0.991 (inactive) | 0.982 (inactive) | 1 (inactive) | 1.04 (inactive)
CCCc1cc(=O)[nH]c(=S)[nH]1 [Propylthiouracil] (20 µM) | 0.934 | 1.06 | 0.995 | 1.05 | 0.972 (inactive) | 1.03 (inactive) | 1.04 (inactive) | 1.05 (inactive) | 1.01 (inactive) | 0.974 (inactive) | 0.995 (inactive) | 1.03 (inactive)
CCCCC1C(=O)N(c2ccccc2)N(c2ccccc2)C1=O [Phenylbutazone] (20 µM) | 1.03 | 0.993 | 1.01 | 1.02 | 1.05 (inactive) | 0.986 (inactive) | 0.969 (inactive) | 0.992 (inactive) | 1.05 (inactive) | 1.01 (inactive) | 1.04 (inactive) | 0.878 (inactive)
CS(=O)(=O)OCCCCOS(C)(=O)=O [Busulfan] (20 µM) | 0.951 | 1.07 | 0.991 | 1.09 | 0.992 (inactive) | 1.04 (inactive) | 1.11 (inactive) | 1.08 (inactive) | 0.962 (inactive) | 1.04 (inactive) | 1.04 (inactive) | 1.09 (inactive)
Nc1nc(=S)c2ncn([C@@H]3O[C@H](CO)[C@@H](O)[C@H]3O)c2[nH]1 [Thioguanosine] (20 µM) | 0.927 | 0.951 | 1.03 | 0.773 | 0.953 (inactive) | 0.981 (inactive) | 0.955 (inactive) | 0.479 (inactive) | 1.01 (inactive) | 0.903 (inactive) | 1.03 (inactive) | 0.925 (inactive)
C=CC[C@@H]1/C=C(\C)C[C@H](C)C[C@H](OC)[C@H]2O[C@@](O)(C(=O)C(=O)N3CCCC[C@H]3C(=O)O[C@H](/C(C)=C/[C@@H]3CC[C@@H](O)[C@H](OC)C3)[C@H](C)[C@@H](O)CC1=O)[C@H](C)C[C@@H]2OC [Tacrolimus Monohydrate] (20 µM) | 0.867 | 1.04 | 1.02 | 1.02 | 1.02 (inactive) | 1.02 (inactive) | 1.01 (inactive) | 1.05 (inactive) | 1.02 (inactive) | 1.01 (inactive) | 1.01 (inactive) | 1.02 (inactive)
NS(=O)(=O)c1cc(C2(O)NC(=O)c3ccccc32)ccc1Cl (stereo not given) [Chlorthalidone] (20 µM) | 0.955 | 0.977 | 1 | 1.17 | 1.09 (inactive) | 1 (inactive) | 1.03 (inactive) | 0.992 (inactive) | 1.03 (inactive) | 0.973 (inactive) | 0.983 (inactive) | 1.04 (inactive)
Cn1c(=O)c2c(ncn2CC(O)CO)n(C)c1=O (stereo not given) [Diprophylline] (20 µM) | 0.915 | 1.02 | 0.992 | 0.783 | 1.03 (inactive) | 0.964 (inactive) | 0.971 (inactive) | 1.02 (inactive) | 1.01 (inactive) | 0.98 (inactive) | 1 (inactive) | 0.99 (inactive)
Oc1c(Cl)cc(Cl)c(Cl)c1Cc1c(O)c(Cl)cc(Cl)c1Cl [Hexachlorophene] (20 µM) | 0 | 0.943 | 0.999 | 0 | 1.17 (inactive) | 0.0251 (active) | 0.0326 (active) | 0.982 (inactive) | 1.02 (inactive) | 1.1 (inactive) | 1.02 (inactive) | 0.0393 (active)
CC(=O)c1ccc2c(c1)N(CCCN(C)C)c1ccccc1S2 [Acetopromazine maleate salt] (20 µM) | 0.96 | 1 | 0.976 | 0.878 | 1.03 (inactive) | 1.01 (inactive) | 1.01 (inactive) | 1 (inactive) | 1.01 (inactive) | 1.03 (inactive) | 0.983 (inactive) | 1.03 (inactive)
CCOc1nc2cccc(C(=O)OCc3oc(=O)oc3C)c2n1Cc1ccc(-c2ccccc2-c2noc(=O)[nH]2)cc1 [Azilsartan medoxomil] (20 µM) | 1.04 | 1 | 0.984 | 1.1 | 1.04 (inactive) | 1.01 (inactive) | 1.07 (inactive) | 1.02 (inactive) | 1.01 (inactive) | 0.997 (inactive) | 0.999 (inactive) | 1.03 (inactive)
NC(=O)c1ncn([C@@H]2O[C@H](CO)[C@@H](O)[C@H]2O)c1O [Mizoribine] (20 µM) | 0.99 | 1.06 | 1.06 | 1 | 0.951 (inactive) | 1.02 (inactive) | 1.01 (inactive) | 1.02 (inactive) | 1.02 (inactive) | 0.997 (inactive) | 1.01 (inactive) | 0.982 (inactive)
COC(c1ccccc1)(c1ccccc1)[C@H](Oc1nc(C)cc(C)n1)C(=O)O [Ambrisentan] (20 µM) | 0.967 | 1.2 | 0.991 | 1.04 | 1.07 (inactive) | 1.01 (inactive) | 1.02 (inactive) | 1.21 (inactive) | 0.992 (inactive) | 0.985 (inactive) | 0.997 (inactive) | 1.01 (inactive)
